The panel holds about 79,000 compounds, 15% with a hit somewhere; the sample as a whole holds those more often. Active and inactive are the calls of the source. No stated cut-off is given here; in the data, active means growth inhibition above about 70%; inactive means the rest.
What was measured:
[1] = NCI Yeast Anticancer Drug Screen. Data for the rad50 strain (AID 155);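 further: 0% = growth of vehicle-only cultures of the same strain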; settings: S. cerevisiae rad50 strain growth inhibition, stronger effect = higher value; at 50.0 µM unless noted
Procedure, shortened: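 Growth of the mutant yeast was measured after compound exposure and referenced to vehicle-treated cultures.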

[2] = NCI Yeast Anticancer Drug Screen. Data for the mec2-1 strain (AID 157); settings: S. cerevisiae mec2-1 strain, stronger effect = higher value; at 50.0 µM unless noted
Procedure, shortened: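 Test agents were screened against the mec2-1 yeast strain, with defined DNA repair or cell cycle alteration. Growth was scored as inhibition against vehicle-only controls.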

[3] = NCI Yeast Anticancer Drug Screen. Data for the sgs1 mgt1 strain (AID 161);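 further: 0% = growth of cultures given vehicle only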; settings: S. cerevisiae sgs1 mgt1 strain, stronger effect = higher value; at 50.0 µM unless noted
Procedure, shortened: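 Genetically altered yeast, compound exposure, growth inhibition relative to vehicle.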

[4] = NCI Yeast Anticancer Drug Screen. Data for the cln2 rad14 strain (AID 165);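 further: 0% = growth equal to vehicle treated cultures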; settings: S. cerevisiae cln2 rad14 strain, stronger effect = higher value; at 50.0 µM unless noted
Procedure, shortened: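 Growth of compound-exposed yeast (cln2 rad14 genotype) measured and expressed as inhibition relative to vehicle.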

[5] = NCI Yeast Anticancer Drug Screen. Data for the bub3 strain (AID 167); settings: S. cerevisiae bub3 mutant strain, stronger effect = higher value; at 50.0 µM unless noted
Procedure, shortened: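 Whole-cell yeast assay. The mutant strain was incubated with compounds, and growth inhibition was determined by comparison with vehicle-treated cells.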

[6] = NCI Yeast Anticancer Drug Screen. Data for the mlh1 rad18 strain (AID 175); settings: S. cerevisiae mlh1 rad18 strain growth inhibition, stronger effect = higher value; at 50.0 µM unless noted
Procedure, shortened: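 In this whole-cell yeast screen, a strain with altered DNA damage repair is challenged with compound, and its growth is measured against matched vehicle-treated controls.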

Measured: growth inhibition

CC(C#N)C(=O)O (centres undefined)
inactive: [1] -3.55% | [2] -5.85% | [3] -15.7% | [4] -8.15% | [5] -8.15% | [6] -18.5%

NC(=O)CCCO
inactive: [1] 6.1% | [2] -2.65% | [3] -3.25% | [4] 6.6% | [5] 3.25% | [6] 2.4%

CC(=O)OC1C(Br)CCCC1Br (centres undefined)
inactive: [1] -26% | [2] 4.25% | [3] 1.75% | [4] 1.9% | [5] 0.45% | [6] 15.8%

Cn1c(NN)nc2ccccc2c1=O
inactive: [1] -33.7% | [2] -3.25% | [3] -26.9% | [4] 5.55% | [5] -16.9% | [6] -27.8%

CCOc1ccccc1NC(=O)/C(=N\NC(C)(C)C)C1C(=O)Nc2ccccc2S1=O (centres undefined)
inactive: [1] -4.3% | [2] -27.9% | [3] -9.85% | [4] 9.2% | [5] -6.9% | [6] 10.1%

CCOC(=O)/C(C#N)=C/c1ccc(C)cc1
inactive: [1] 10.4% | [2] 15.8% | [3] 11.2% | [4] 6.15% | [5] 22.3% | [6] 22.9%

O=C(O)Cc1cc(=O)oc2ccccc12
inactive: [1] 7.4% | [2] -12.3% | [3] 8.2% | [4] -15.8% | [5] -6.8% | [6] 8.75%

O=C(CC1CCCCC1)OCCOCCO
inactive: [1] -7.9% | [2] -5.7% | [3] -27.6% | [4] 3.35% | [5] -2.85% | [6] -3.5%

CC1=C2CC(C)(C)CC(=O)C2(C)CCC1=O (centres undefined)
inactive: [1] 4.2% | [2] -6.55% | [3] 11.9% | [4] 25.6% | [5] -2.85% | [6] 27.8%

CN(C)C(C)(CO)CO
inactive: [1] 17.4% | [2] -6.55% | [3] 0.65% | [4] 6.45% | [5] 9.2% | [6] 0.55%

C/C=C/C(=O)Oc1ccc[nH]c1=O
inactive: [1] -10.9% | [2] 13.1% | [3] 4.85% | [4] -2.15% | [5] 11.8% | [6] -4.25%

O=C(Nc1cccc(I)c1)OCCCl
active: [1] 79.8% | [3] 87.2%
inactive: [2] 7.5% | [4] 0.4% | [5] -7.55% | [6] 57.2%

CC(=O)NC1C(OCc2ccccc2)OC(CO)C(O)C1OCC(=O)NC(C)C(=O)NC(CCC(=O)NCCCCCNc1c2ccccc2nc2cccc([N+](=O)[O-])c12)C(N)=O (centres undefined)
active: [1] 78.8% | [2] 87.3% | [3] 79% | [4] 78.8% | [6] 89%
inactive: [5] 53.5%

CC1(C)OC(=O)C(Cc2ccccc2)(Cc2ccccc2)C(=O)O1
inactive: [1] 2.2% | [2] -19.9% | [3] -11.8% | [4] 30.1% | [5] -17.1% | [6] -13.9%

O=[N+]([O-])c1ccc(/C=C(/c2ccc([N+](=O)[O-])o2)S(=O)(=O)c2ccccc2)cc1
inactive: [1] 64.8% | [2] 13.8% | [4] 43% | [5] -1.25% | [6] 60.5%
active: [3] 76.8%

C=C1C(=O)OC2C3[C@@]4(C)O[C@H]4[C@H]4O[C@@]34[C@](C)(O)CC(OC(C)=O)[C@@H]12 (some centres undefined)
inactive: [1] -16.4% | [2] -30.6% | [3] -7.3% | [4] -7.45% | [5] -24.4% | [6] -22.1%

Fc1ccc2c(c1)SC1Oc3ccccc3-c3c1c-2nn3-c1ccccc1 (centres undefined)
inactive: [1] -5.45% | [2] -7.45% | [3] -17.4% | [4] 8.8% | [5] -11.1% | [6] -2.6%

Clc1ccc2[nH]ncc2c1
inactive: [1] 8.9% | [2] -36.1% | [3] -5.9% | [4] -7.95% | [5] 7.55% | [6] 18.1%

O=C1OC(c2ccccc2)Cc2ccccc21 (centres undefined)
inactive: [1] -20.2% | [2] -10.8% | [3] -22.1% | [4] 4.55% | [5] 3.15% | [6] -9.9%

CCCN(CCC)CC(O)c1ccc(Cl)c2ccccc12 (centres undefined)
inactive: [1] 1.85% | [2] -30.1% | [3] 21.1% | [4] -35.3% | [5] -17.9% | [6] -9.55%

C=CCC1(CN(C)C)CC/C(=C\c2cc(OC)c(OC)c(OC)c2)C1=O (centres undefined)
inactive: [1] -8.7% | [2] -3.15% | [3] -26% | [4] -4.65% | [5] -9.85% | [6] 20.2%

NC(=O)c1ncc(Cl)cc1Cl
inactive: [1] 21.1% | [2] 2.5% | [3] 14.3% | [4] 5.8% | [5] 0.55% | [6] 25.1%

O=c1[nH]c(=O)n(C2OC(CO)C(O)C2Br)cc1Br (centres undefined)
inactive: [1] -2.25% | [2] -3.3% | [3] -6.8% | [4] -7.6% | [5] 0.65% | [6] 23.9%

Cc1ccc(O)c(-c2ccnn2-c2ccccc2)c1
inactive: [1] 20.5% | [2] 33.9% | [3] 15.1% | [4] -10.8% | [5] 5.25% | [6] 35.8%

CSC(=NC(=O)c1ccccc1)SCCSC(=NC(=O)c1ccccc1)SC
inactive: [1] 6.45% | [2] -7.35% | [3] 2.8% | [4] 33.6% | [5] -3.65% | [6] 6.35%

CCOC(=O)Cn1c(=O)[nH]c(=O)c2c1ncn2Cc1ccccc1
inactive: [1] 32.9% | [2] -2.35% | [3] -3.1% | [4] 13.2% | [5] 30.2% | [6] 25.7%

Clc1cc(NCc2ccco2)ncn1
inactive: [1] -21.8% | [2] -6.3% | [3] -19.5% | [4] -3.9% | [5] 0.85% | [6] -11.2%

Cc1cc2c(C)nn(Cc3ccccc3)c2c(C(N)=O)c1C
inactive: [1] 9.85% | [2] -6.65% | [3] -10% | [4] 35.6% | [5] -3.1% | [6] 51.4%

NC(=O)CC[n+]1ccccc1
inactive: [1] 11.1% | [2] -29.3% | [3] 6.5% | [4] 11.7% | [5] -19.4% | [6] 7.2%

O=C(O)C1(C(=O)O)CCCCC1.[NH2-].[NH2-].[Pt+2]
inactive: [1] 2.65% | [2] 17.5% | [3] 1.6% | [4] 22.2% | [5] 7.6% | [6] 15.8%

O=S(=O)(O)c1cc(O)c(S(=O)(=O)O)cc1O
inactive: [1] -12.2% | [2] 13.9% | [3] 1.7% | [4] -3.6% | [5] 1.4% | [6] -8.6%

Clc1ccccc1Nc1nc(Nc2ccccc2Cl)nc(Nc2ccccc2Cl)n1
inactive: [1] 21.1% | [2] 19.4% | [3] 21.6% | [4] 37.9% | [5] 7.3% | [6] 5.95%

O=C(CC(=O)C(F)(F)F)c1ccccc1.O=C(CC(=O)C(F)(F)F)c1ccccc1.[Mn]
inactive: [1] -1.85% | [2] -0.35% | [3] 19.2% | [4] -13.7% | [5] 3.6% | [6] 18.5%

CC(=O)OCC1OC(n2c(=O)[nH]c(=O)c3n[nH]nc32)C(OC(C)=O)C(OC(C)=O)C1OC(C)=O (centres undefined)
inactive: [1] -4.2% | [2] 7.15% | [3] 3.4% | [4] 24.9% | [5] -1.05% | [6] -4.35%

CCSc1nnc(SCC)c2c1ncn2CC
inactive: [1] 19.9% | [2] 5.8% | [3] 26.4% | [4] -39.8% | [5] 7.5% | [6] 9.05%

O=C1c2ccccc2C(=O)N1CCCCCCCCCCN1C(=O)c2ccccc2C1=O
inactive: [1] 33% | [2] -10.3% | [3] 17.3% | [4] 2.75% | [5] -3.75% | [6] -7.15%

CC12CCC(CC1(Cl)Cl)C2 (centres undefined)
inactive: [1] 9.75% | [2] -5.8% | [3] 21.1% | [4] 14.3% | [5] 4.7% | [6] 26.9%

CCOC(=S)Nc1ccccc1[N+](=O)[O-]
inactive: [1] 8.05% | [2] -10.6% | [3] 0.05% | [4] -57.6% | [5] -23.6% | [6] -9.15%

O=C(Cc1nc2ccccc2s1)C(=O)Nc1cccc(C(F)(F)F)c1
inactive: [1] -4.95% | [2] 8.75% | [3] -10.7% | [4] 7.95% | [5] 6.1% | [6] -6%

Reference: PubChem BioAssay (NCI)
